The values below come from PubChem BioAssay (NCI).

Assay [1] in a line: NCI Yeast Anticancer Drug Screen. Data for the rad50 strain (AID 155).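 Note: 0% = growth of vehicle-only cultures of the same strain.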 To be noted: S. cerevisiae rad50 strain growth inhibition, hits give high values. In a few lines:
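Inhibition values express reduced yeast growth in compound-treated cultures relative to vehicle-treated controls.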

A short description of assay [2]: NCI Yeast Anticancer Drug Screen. Data for the mec2-1 strain (AID 157). The following applies: S. cerevisiae mec2-1 strain, hits give high values. In a few lines:
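mec2-1 yeast strain, carrying an alteration in DNA damage repair or cell cycle control, was exposed to compounds; growth inhibition was measured relative to vehicle-treated controls.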

The nature of assay [3]: NCI Yeast Anticancer Drug Screen. Data for the sgs1 mgt1 strain (AID 161).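 Note: 0% = growth of cultures given vehicle only.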 To be noted: S. cerevisiae sgs1 mgt1 strain, hits give high values. In a few lines:
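Growth of a repair-deficient yeast mutant was monitored after compound treatment and expressed as inhibition relative to vehicle-treated cultures.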

The nature of assay [4]: NCI Yeast Anticancer Drug Screen. Data for the cln2 rad14 strain (AID 165).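 Note: 0% = growth equal to vehicle treated cultures.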 To be noted: S. cerevisiae cln2 rad14 strain, hits give high values. Put shortly: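 Yeast carrying cln2 and rad14 alterations (cell cycle control and DNA damage repair) were exposed to compounds. Growth inhibition was measured against vehicle-treated controls.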
Assay [5] in a line: NCI Yeast Anticancer Drug Screen. Data for the bub3 strain (AID 167). The following applies: S. cerevisiae bub3 mutant strain, hits give high values. In a few lines: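 Steps: expose the mutant yeast strain to compound; grow alongside vehicle-treated cultures; measure growth; express inhibition against the vehicle cultures.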
Assay [6] is described as follows: NCI Yeast Anticancer Drug Screen. Data for the mlh1 rad18 strain (AID 175). The following applies: S. cerevisiae mlh1 rad18 strain growth inhibition, hits give high values. Put shortly: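 Growth inhibition of the yeast strain was measured after compound exposure and expressed relative to vehicle-treated controls. The strain carries defined defects in DNA damage repair.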

Where [7] appears, read: at 5.0 µM (retest, dose inferred, filed as 0.5).
Setting [8] is: at 50.0 µM (retest, dose inferred, filed as 5.0).

SMILES strings stand for the structures. Compounds without any hit were thinned out: in the full panel of roughly 79,000, 15% have a hit. Values without a mark were called inactive. The source made the active and inactive calls. Cut-off read from the data, not from the text of the source: active = growth inhibition above about 70%; inactive = the rest.

As for `CCOC(=O)c1c(C)n(C)c2c1nnc1ccccc12`, the growth inhibition in assay [1] (setting [7]) is 16%; in assay [1] (setting [8]), 85% (active); in assay [1] (at 50.0 µM), 64.7%; in assay [2] (setting [7]) it was 15%; in assay [2] (setting [8]), 79% (active); in assay [2] (at 50.0 µM) it was 51.1%. Further, the growth inhibition is 19% in assay [3] (setting [7]); 82% (active) in assay [3] (setting [8]); 59% in assay [3] (at 50.0 µM); 12% in assay [4] (setting [7]); 69% in assay [4] (setting [8]); 55.2% in assay [4] (at 50.0 µM). Also, the growth inhibition in assay [5] (setting [7]) was 1%; in assay [5] (setting [8]) it was 73% (active); in assay [5] (at 50.0 µM), 46%; in assay [6] (setting [7]), 7%; in assay [6] (setting [8]), 83% (active); in assay [6] (at 50.0 µM) it was 57.1%.
As for `CCOC(=O)c1sc2c(c1O)c(=O)n(-c1ccccc1)c(=S)n2-c1ccccc1`, the growth inhibition in assay [1] (setting [7]) is 84% (active); in assay [1] (setting [8]), 98% (active); in assay [1] (at 50.0 µM) it was 95.7% (active); in assay [2] (setting [7]) it was 90% (active); in assay [2] (setting [8]) it was 98% (active); in assay [2] (at 50.0 µM), 95.8% (active). In addition, the growth inhibition in assay [3] (setting [7]) is 83% (active); in assay [3] (setting [8]) it was 98% (active); in assay [3] (at 50.0 µM) it was 95.5% (active); in assay [4] (setting [7]), 86% (active); in assay [4] (setting [8]), 98% (active); in assay [4] (at 50.0 µM), 85.3% (active). Further, the growth inhibition in assay [5] (setting [7]) was 47%; in assay [5] (setting [8]), 97% (active); in assay [5] (at 50.0 µM), 95.2% (active); in assay [6] (setting [7]), 92% (active); in assay [6] (setting [8]), 98% (active); in assay [6] (at 50.0 µM), 95% (active).
In the case of `CC(NNC(=S)N1CC2CCC(CC2)C1)c1nccc2ccccc12` (stereo not given), the growth inhibition is 98% (active) in assay [1] (setting [7]); 96% (active) in assay [1] (setting [8]); 98.7% (active) in assay [1] (at 50.0 µM); 98% (active) in assay [2] (setting [7]); 96% (active) in assay [2] (setting [8]); 99% (active) in assay [2] (at 50.0 µM). Moreover, the growth inhibition was 98% (active) in assay [3] (setting [7]); 96% (active) in assay [3] (setting [8]); 99% (active) in assay [3] (at 50.0 µM); 97% (active) in assay [4] (setting [7]); 95% (active) in assay [4] (setting [8]); 98.3% (active) in assay [4] (at 50.0 µM). Moreover, the growth inhibition was 97% (active) in assay [5] (setting [7]); 94% (active) in assay [5] (setting [8]); 99% (active) in assay [5] (at 50.0 µM); 98% (active) in assay [6] (setting [7]); 96% (active) in assay [6] (setting [8]); 99.1% (active) in assay [6] (at 50.0 µM).
Regarding `O=C1C(Cl)=C(Cl)C(=O)C2CC=CCC12` (stereo not given), the growth inhibition was 68% in assay [1] (setting [7]); 97% (active) in assay [1] (setting [8]); 99.3% (active) in assay [1] (at 50.0 µM); 92% (active) in assay [2] (setting [7]); 99% (active) in assay [2] (setting [8]); 99.4% (active) in assay [2] (at 50.0 µM). For the same compound, the growth inhibition is 92% (active) in assay [3] (setting [7]); 99% (active) in assay [3] (setting [8]); 99.6% (active) in assay [3] (at 50.0 µM); 85% (active) in assay [4] (setting [7]); 99% (active) in assay [4] (setting [8]); 99.1% (active) in assay [4] (at 50.0 µM). Besides, the growth inhibition was 91% (active) in assay [5] (setting [7]); 99% (active) in assay [5] (setting [8]); 99.5% (active) in assay [5] (at 50.0 µM); 90% (active) in assay [6] (setting [7]); 99% (active) in assay [6] (setting [8]); 99.5% (active) in assay [6] (at 50.0 µM).
Take `CCc1cccc(C)c1NC(=O)C(=O)CC(=O)c1ccccc1Cl`: the growth inhibition in assay [1] (setting [7]) was 0%; in assay [1] (setting [8]) it was -1%; in assay [1] (at 50.0 µM), 72% (active); in assay [2] (setting [7]), -1%; in assay [2] (setting [8]) it was 3%; in assay [2] (at 50.0 µM), 24.7%. The growth inhibition in assay [3] (setting [7]) was -4%; in assay [3] (setting [8]), 0%; in assay [3] (at 50.0 µM), 43.8%; in assay [4] (setting [7]) it was -6%; in assay [4] (setting [8]), 5%; in assay [4] (at 50.0 µM) it was -12.6%. For the same compound, the growth inhibition in assay [5] (setting [7]) was -2%; in assay [5] (setting [8]), -2%; in assay [5] (at 50.0 µM), 24.4%; in assay [6] (setting [7]), -8%; in assay [6] (setting [8]) it was 0%; in assay [6] (at 50.0 µM), 31.1%.
`O=C1C(C(O)(C(F)(F)Cl)C(F)(F)Cl)CCCC1C(O)(C(F)(F)Cl)C(F)(F)Cl` (stereo not given): the growth inhibition in assay [1] (setting [7]) was 95% (active); in assay [1] (setting [8]), 99% (active); in assay [1] (at 50.0 µM), 99.7% (active); in assay [2] (setting [7]) it was 97% (active); in assay [2] (setting [8]), 100% (active); in assay [2] (at 50.0 µM) it was 99.7% (active). The growth inhibition was 95% (active) in assay [3] (setting [7]); 99% (active) in assay [3] (setting [8]); 99.8% (active) in assay [3] (at 50.0 µM); 79% (active) in assay [4] (setting [7]); 100% (active) in assay [4] (setting [8]); 99.3% (active) in assay [4] (at 50.0 µM). Moreover, the growth inhibition in assay [5] (setting [7]) is 35%; in assay [5] (setting [8]), 99% (active); in assay [5] (at 50.0 µM), 99.7% (active); in assay [6] (setting [7]), 96% (active); in assay [6] (setting [8]), 99% (active); in assay [6] (at 50.0 µM), 99.6% (active).
`O=C(/N=C1\N=Nc2nc(C(C(=O)c3cccs3)c3nc4n(c3O)/C(=N/C(=O)Nc3ccc(Cl)cc3)N=N4)c(O)n21)Nc1ccc(Cl)cc1` (stereo not given): the growth inhibition in assay [1] (setting [7]) is -22%; in assay [1] (setting [8]), 5%; in assay [1] (at 50.0 µM), 38.7%; in assay [2] (setting [7]), -12%; in assay [2] (setting [8]), 23%; in assay [2] (at 50.0 µM) it was 63.4%. Besides, the growth inhibition in assay [3] (setting [7]) was -1%; in assay [3] (setting [8]), 7%; in assay [3] (at 50.0 µM), 66.2%; in assay [4] (setting [7]), -33%; in assay [4] (setting [8]), 7%; in assay [4] (at 50.0 µM) it was 63.6%. Also, the growth inhibition was -38% in assay [5] (setting [7]); 27% in assay [5] (setting [8]); 66.8% in assay [5] (at 50.0 µM); -27% in assay [6] (setting [7]); 43% in assay [6] (setting [8]); 49.3% in assay [6] (at 50.0 µM).
For `CCOC(=O)NN(C(=O)OCC)c1ccc(N=Nc2ccc(OC)cc2)n1C`, the growth inhibition is 1% in assay [1] (setting [7]); 84% (active) in assay [1] (setting [8]); 46% in assay [1] (at 50.0 µM); -25% in assay [2] (setting [7]); 85% (active) in assay [2] (setting [8]); 60.8% in assay [2] (at 50.0 µM). Also, the growth inhibition in assay [3] (setting [7]) was -22%; in assay [3] (setting [8]) it was 87% (active); in assay [3] (at 50.0 µM), 70.3% (active); in assay [4] (setting [7]), 29%; in assay [4] (setting [8]), 70% (active); in assay [4] (at 50.0 µM) it was 71.5% (active). The growth inhibition in assay [5] (setting [7]) is -40%; in assay [5] (setting [8]), 78% (active); in assay [5] (at 50.0 µM), 74% (active); in assay [6] (setting [7]), -32%; in assay [6] (setting [8]) it was 77% (active); in assay [6] (at 50.0 µM), 69.9%.
For `CCCCCCCCN=C(N)c1ccc(C(=O)OCC2CCCCC2)cc1`, the growth inhibition in assay [1] (setting [7]) is 98% (active); in assay [1] (setting [8]), 99% (active); in assay [1] (at 50.0 µM), 99.6% (active); in assay [2] (setting [7]) it was 99% (active); in assay [2] (setting [8]), 100% (active); in assay [2] (at 50.0 µM), 99.7% (active). Also, the growth inhibition in assay [3] (setting [7]) is 99% (active); in assay [3] (setting [8]), 99% (active); in assay [3] (at 50.0 µM) it was 99.7% (active); in assay [4] (setting [7]), 98% (active); in assay [4] (setting [8]), 99% (active); in assay [4] (at 50.0 µM), 99.5% (active). Besides, the growth inhibition in assay [5] (setting [7]) was 98% (active); in assay [5] (setting [8]), 100% (active); in assay [5] (at 50.0 µM), 99.6% (active); in assay [6] (setting [7]), 100% (active); in assay [6] (setting [8]), 100% (active); in assay [6] (at 50.0 µM), 99.7% (active).
Turning to `CC(=O)c1ccc2c(c1)CC1(C2)Cc2ccccc2C1=O` (stereo not given), the growth inhibition in assay [1] (setting [7]) was -5%; in assay [1] (setting [8]) it was -16%; in assay [1] (at 50.0 µM), -2.15%; in assay [2] (setting [7]), -1%; in assay [2] (setting [8]) it was 0%; in assay [2] (at 50.0 µM) it was 1.15%. Further, the growth inhibition in assay [3] (setting [7]) was 11%; in assay [3] (setting [8]), 24%; in assay [3] (at 50.0 µM) it was 7.8%; in assay [4] (setting [7]) it was 2%; in assay [4] (setting [8]), -13%; in assay [4] (at 50.0 µM) it was -10.6%. The growth inhibition in assay [5] (setting [7]) is 25%; in assay [5] (setting [8]) it was 84% (active); in assay [5] (at 50.0 µM), 84.3% (active); in assay [6] (setting [7]) it was -4%; in assay [6] (setting [8]), -9%; in assay [6] (at 50.0 µM), 10%.
